Test results from PMC5540273 (PLoS ONE, 2017).

How the values were obtained:
Conditions in all cases: concentration: 1 μM, replicates: in singlicate; n = 1
MST2 = test system: T1, MST2
T1 construct: gene STK3

MST3 = test system: T2, MST3
T2 construct: gene STK24

MST4 = test system: MST4
MTOR = test system: MTOR
MUSK = test system: MUSK
MYLK2 = test system: MYLK2
MYLK4 = test system: MYLK4
MYLK = test system: MYLK
MYO3A = test system: MYO3A
MYO3B = test system: MYO3B
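Note: KINOMEscan kinase panel screen.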

Cc1cc(NCC(c2ccccc2)c2ccccc2)nc(NCc2ccc(C(F)(F)F)cc2)n1 [GW497681]
%Inh (MST2): 0%
%Inh (MST3): 3%
%Inh (MST4): 0%
%Inh (MTOR): 1%
%Inh (MUSK): 0%
%Inh (MYLK2): 0%
%Inh (MYLK4): 0%
%Inh (MYLK): 15%
%Inh (MYO3A): 34%
%Inh (MYO3B): 0%

Cc1cccc(-c2nc(Nc3cccc(C(N)=O)c3)c3ccccc3n2)n1 [GW876019]
%Inh (MST2): 20%
%Inh (MST3): 0%
%Inh (MST4): 0%
%Inh (MTOR): 35%
%Inh (MUSK): 0%
%Inh (MYLK2): 0%
%Inh (MYLK4): 0%
%Inh (MYLK): 28%
%Inh (MYO3A): 11%
%Inh (MYO3B): 20%

COc1ccc2nc(-c3cccc(C)n3)nc(Nc3ccncc3)c2c1 [GSK204919]
%Inh (MST2): 0%
%Inh (MST3): 0%
%Inh (MST4): 0%
%Inh (MTOR): 43%
%Inh (MUSK): 1%
%Inh (MYLK2): 0%
%Inh (MYLK4): 0%
%Inh (MYLK): 5%
%Inh (MYO3A): 0%
%Inh (MYO3B): 0%

C[C@@H]1CCCCN1c1cc(-c2ccc3c(N)n[nH]c3c2)nc(N)n1 [GSK2258759]
%Inh (MST2): 0%
%Inh (MST3): 7%
%Inh (MST4): 0%
%Inh (MTOR): 2%
%Inh (MUSK): 5%
%Inh (MYLK2): 0%
%Inh (MYLK4): 0%
%Inh (MYLK): 5%
%Inh (MYO3A): 30%
%Inh (MYO3B): 0%

O=C(Nc1n[nH]c2nc(-c3nccs3)c(Br)cc12)C1CCCC1 [SB-742609]
%Inh (MST2): 0%
%Inh (MST3): 0%
%Inh (MST4): 6%
%Inh (MTOR): 11%
%Inh (MUSK): 31%
%Inh (MYLK2): 90%
%Inh (MYLK4): 27%
%Inh (MYLK): 0%
%Inh (MYO3A): 0%
%Inh (MYO3B): 0%

CC1=C(C(=O)Nc2cc3cn[nH]c3cc2F)C(c2ccc(C(F)(F)F)cc2)CC(=O)N1 (stereo not drawn) [GSK429286]
%Inh (MST2): 0%
%Inh (MST3): 0%
%Inh (MST4): 0%
%Inh (MTOR): 13%
%Inh (MUSK): 6%
%Inh (MYLK2): 0%
%Inh (MYLK4): 0%
%Inh (MYLK): 13%
%Inh (MYO3A): 0%
%Inh (MYO3B): 0%

Cc1ccc(NC(=O)Nc2cc(C(C)(C)C)nn2-c2ccccc2)cc1 [GSK1014915]
%Inh (MST2): 23%
%Inh (MST3): 5%
%Inh (MST4): 13%
%Inh (MTOR): 30%
%Inh (MUSK): 17%
%Inh (MYLK2): 9%
%Inh (MYLK4): 4%
%Inh (MYLK): 11%
%Inh (MYO3A): 0%
%Inh (MYO3B): 0%

COC(=O)c1c(-c2ccccc2)c2cc(C(=O)O)ccc2c(=O)n1Cc1ccccc1
%Inh (MST2): 12%
%Inh (MST3): 0%
%Inh (MST4): 9%
%Inh (MTOR): 25%
%Inh (MUSK): 0%
%Inh (MYLK2): 8%
%Inh (MYLK4): 0%
%Inh (MYLK): 0%
%Inh (MYO3A): 0%
%Inh (MYO3B): 0%

Cl.O=C(Nc1cccc(-c2nn3ncccc3c2-c2ccnc(Nc3cccnc3)n2)c1)c1c(F)cccc1F [GSK312879]
%Inh (MST2): 19%
%Inh (MST3): 0%
%Inh (MST4): 0%
%Inh (MTOR): 15%
%Inh (MUSK): 23%
%Inh (MYLK2): 13%
%Inh (MYLK4): 1%
%Inh (MYLK): 2%
%Inh (MYO3A): 0%
%Inh (MYO3B): 0%

Cn1ccc2ncnc(Oc3ccc(NC(=O)Nc4ccccc4)cc3)c21
%Inh (MST2): 0%
%Inh (MST3): 0%
%Inh (MST4): 0%
%Inh (MTOR): 16%
%Inh (MUSK): 14%
%Inh (MYLK2): 2%
%Inh (MYLK4): 0%
%Inh (MYLK): 3%
%Inh (MYO3A): 5%
%Inh (MYO3B): 28%

CC(C)(C)c1ccc(C(=O)Nc2cn3cc(Cl)ccc3n2)cc1
%Inh (MST2): 0%
%Inh (MST3): 0%
%Inh (MST4): 0%
%Inh (MTOR): 31%
%Inh (MUSK): 0%
%Inh (MYLK2): 0%
%Inh (MYLK4): 0%
%Inh (MYLK): 9%
%Inh (MYO3A): 7%
%Inh (MYO3B): 0%

Cc1c(Cn2ccn3c(=O)cc(N4CCOCC4)nc23)cccc1C(F)(F)F [GSK2289044]
%Inh (MST2): 0%
%Inh (MST3): 0%
%Inh (MST4): 0%
%Inh (MTOR): 15%
%Inh (MUSK): 17%
%Inh (MYLK2): 0%
%Inh (MYLK4): 0%
%Inh (MYLK): 16%
%Inh (MYO3A): 12%
%Inh (MYO3B): 2%

O=C1NC(=O)C(N2CCc3ccccc32)=C1c1ccccc1Cl [SB-373598]
%Inh (MST2): 0%
%Inh (MST3): 0%
%Inh (MST4): 8%
%Inh (MTOR): 15%
%Inh (MUSK): 2%
%Inh (MYLK2): 22%
%Inh (MYLK4): 0%
%Inh (MYLK): 8%
%Inh (MYO3A): 14%
%Inh (MYO3B): 9%

Cl.NC(=O)c1cccc(Nc2nccc(Nc3ccc(Oc4cccc(Cl)c4)c(Cl)c3)n2)c1 [GW659008]
%Inh (MST2): 0%
%Inh (MST3): 10%
%Inh (MST4): 0%
%Inh (MTOR): 0%
%Inh (MUSK): 13%
%Inh (MYLK2): 21%
%Inh (MYLK4): 14%
%Inh (MYLK): 3%
%Inh (MYO3A): 6%
%Inh (MYO3B): 3%

Fc1cc(Cl)ccc1Nc1ccnc2cc(I)ccc12 [GW551191]
%Inh (MST2): 9%
%Inh (MST3): 0%
%Inh (MST4): 0%
%Inh (MTOR): 8%
%Inh (MUSK): 0%
%Inh (MYLK2): 0%
%Inh (MYLK4): 0%
%Inh (MYLK): 11%
%Inh (MYO3A): 13%
%Inh (MYO3B): 0%

O=C(Nc1ccccc1)Nc1cccc(Oc2ccc3nccn3n2)c1
%Inh (MST2): 0%
%Inh (MST3): 3%
%Inh (MST4): 0%
%Inh (MTOR): 21%
%Inh (MUSK): 0%
%Inh (MYLK2): 0%
%Inh (MYLK4): 0%
%Inh (MYLK): 0%
%Inh (MYO3A): 0%
%Inh (MYO3B): 0%

Cc1ccc(NC(=O)Nc2cccc(Cl)c2)cc1-c1ccc(C(=O)Nc2ccncc2)cc1 [GSK1398468]
%Inh (MST2): 0%
%Inh (MST3): 0%
%Inh (MST4): 0%
%Inh (MTOR): 9%
%Inh (MUSK): 5%
%Inh (MYLK2): 9%
%Inh (MYLK4): 13%
%Inh (MYLK): 8%
%Inh (MYO3A): 100%
%Inh (MYO3B): 0%

O=c1cc(N2CCOCC2)nc2n(Cc3cccc(Cl)c3Cl)ccn12 [GSK2286295]
%Inh (MST2): 0%
%Inh (MST3): 0%
%Inh (MST4): 0%
%Inh (MTOR): 17%
%Inh (MUSK): 8%
%Inh (MYLK2): 2%
%Inh (MYLK4): 0%
%Inh (MYLK): 25%
%Inh (MYO3A): 0%
%Inh (MYO3B): 8%
